Screens (PubChem BioAssay)
An excerpt weighted towards active compounds, which were near 2.8% of everything screened.
WRN helicase inh – qHTS for Inhibitors of WRN Helicase; WRN helicase unwinding, fluorescent forked duplex, kinetic; actives 0.46% (n = 360,000); Potency, µM (doses to about 114 µM), without a hit: at the top dose activity change, negative = inhibition, actives largely listed as inhibitors; Bifunctional 3'-5' exonuclease/ATP-dependent helicase WRN (Homo sapiens), Q14191; further: potency means the concentration at half of the fitted maximal effect; on the % scale 0 is the no-effect control and ±100 the full control effect; nearly all actives have a fitted effect of over 55% in size
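Enzyme (20 nM final) and test compound sit together 15 min at room temperature before substrate addition. Substrate is a single-forked duplex oligonucleotide (100 nM) labelled with fluorophore and quencher, with 2 mM ATP; helicase unwinding raises red fluorescence, read kinetically.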
Pol beta inh – qHTS Assay for Inhibitors of DNA Polymerase Beta; P06746; Pol beta primer extension/strand displacement, fluorescence kinetic; Potency, µM (series often up to 114 µM), inactives show at the highest dose activity change, negative = inhibition, usual class: inhibitors; actives 1.3% (n = 340,000); AID 485314, 2010; further: potency means the concentration at half of the fitted maximal effect; on the % scale 0 is the no-effect control and ±100 the full control effect
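Curves were derived by four-parameter Hill fits of normalized qHTS data. The kinetic fluorescent primer-extension read was taken at 0 and 10 min after 50 nM substrate, following a 15 min room-temperature preincubation of 10 nM enzyme with compounds.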
PI5P4K alpha inh – qHTS for Inhibitors of phosphatidylinositol 5-phosphate 4-kinase (PI5P4K) | max response, % | actives 1.2% (n = 330,000) | PI5P4Kalpha enzyme, ADP-Glo luminescence, 60 min; hits give low values; active means max response of -50% or lower; inconclusive means between -30% and -50%; inactive means -30% or higher; further: value at the top dose of about 77 µM; on the % scale 0 is the no-effect control and ±100 the full control effect
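Single end-point luminescence (ADP-Glo) quantified ADP from PI5P4Kalpha turnover; ATP 5 microM final, 1 h at RT, 0.1% CHAPS and 0.28 mM EGTA in HEPES pH 7.4.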
POLK inh – qHTS for Inhibitors of Polymerase Kappa; purified Pol kappa, fluorescent DNA synthesis assay, 10 min; actives 0.53% (n = 400,000); Potency, µM (series often up to 107 µM), for inactives: at the highest dose activity, negative = inhibition, actives largely listed as inhibitors; further: potency means the concentration at half of the fitted maximal effect; on the % scale 0 is the no-effect control and ±100 the full control effect
Target sequence (Q9UBT6 whole entry, looked up): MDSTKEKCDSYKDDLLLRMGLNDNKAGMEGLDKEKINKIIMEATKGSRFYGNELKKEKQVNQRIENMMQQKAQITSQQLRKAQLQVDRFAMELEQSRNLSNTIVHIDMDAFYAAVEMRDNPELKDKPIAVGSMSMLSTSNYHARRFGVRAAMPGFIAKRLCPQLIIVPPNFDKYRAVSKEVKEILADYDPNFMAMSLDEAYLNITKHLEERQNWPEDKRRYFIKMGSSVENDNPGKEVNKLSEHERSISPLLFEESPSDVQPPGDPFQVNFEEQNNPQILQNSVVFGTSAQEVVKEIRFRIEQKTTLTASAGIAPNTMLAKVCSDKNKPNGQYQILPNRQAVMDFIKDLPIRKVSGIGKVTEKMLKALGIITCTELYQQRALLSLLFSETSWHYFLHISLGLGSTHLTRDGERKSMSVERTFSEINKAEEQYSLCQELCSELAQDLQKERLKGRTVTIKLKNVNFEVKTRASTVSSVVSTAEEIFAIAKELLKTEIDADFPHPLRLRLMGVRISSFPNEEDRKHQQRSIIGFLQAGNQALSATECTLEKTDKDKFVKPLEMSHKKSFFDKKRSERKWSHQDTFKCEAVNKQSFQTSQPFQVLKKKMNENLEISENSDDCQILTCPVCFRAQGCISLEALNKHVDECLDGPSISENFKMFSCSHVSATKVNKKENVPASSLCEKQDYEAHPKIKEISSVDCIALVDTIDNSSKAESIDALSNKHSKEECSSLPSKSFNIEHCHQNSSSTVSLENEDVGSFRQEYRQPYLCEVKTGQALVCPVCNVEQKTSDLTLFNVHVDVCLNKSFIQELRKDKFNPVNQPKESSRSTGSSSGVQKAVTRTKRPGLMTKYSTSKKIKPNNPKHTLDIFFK
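Fluorescent qHTS in 1536-well format: enzyme (10 nM) and compound sat 15 min at room temperature before 50 nM substrate (final) was added. Signal taken at 0 and 10 min; no-enzyme buffer wells were negative controls.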
Pol iota inh – qHTS for Inhibitors of Polymerase Iota. DNA polymerase iota (Homo sapiens), Q9UNA4. Pol iota fluorescent replication assay, 10 min. Potency, µM (highest dose often 115 µM), without a hit: at the top dose activity, negative = inhibition, usual class: inhibitors. actives 1% (n = 390,000). AID 588590, 2011; further: potency means the concentration at half of the fitted maximal effect
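Pol iota at 10 nM preincubated 15 min with compounds at room temperature; reaction started with fluorescent substrate, 50 nM final. Fluorescence read kinetically at 0 and 10 min; buffer-only wells as negative control.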
Pol eta inh – qHTS for Inhibitors of Polymerase Eta | DNA polymerase eta (Homo sapiens), Q9Y253 | actives 1.2% (n = 390,000) | Potency, µM (doses to about 114 µM), for inactives: top-dose activity change, negative = inhibition, actives largely listed as inhibitors | recombinant Pol eta, fluorescent DNA replication assay; further: potency means the concentration at half of the fitted maximal effect; on the % scale 0 is the no-effect control and ±100 the full control effect
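Pol eta (10 nM) was preincubated with compounds for 15 min at room temperature, after which fluorescent replication substrate (50 nM final) was added to start the reaction. Fluorescence was read kinetically at 0 and 10 min.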
* marks the source's active call; other numbers are inactive results; ! = a repeat was not active; [ ] = dose if it differs, or a comment. Unless noted, the call rests on the fitted dose curve; in most records, active means well fitted curve in the direction sought with a large enough effect; inconclusive means small, poorly fitted or top-dose-only effect, or another doubt; inactive means no such curve, though single readings can be large; an effect the other way counts as inactive or inconclusive.

CCC(c1ccccc1)C(CC)c1cc(O)c(O)c(O)c1 (centres undefined) was read as WRN helicase inh 45µM*, PI5P4K alpha inh -6, POLK inh -5%, Pol iota inh inconclusive and Pol eta inh -21%.
Screening CS(=O)(=O)c1ccc(C(=O)OCC(=O)NC(=O)NC2CCCCC2)cc1[N+](=O)[O-] returned POLK inh 4% and Pol iota inh -20%.
For Cc1ccc(/C=C/C(=O)Nc2ccc(N(C)C)cc2)o1 the results were WRN helicase inh -7%, Pol beta inh 0%, PI5P4K alpha inh -15, POLK inh -3%, Pol iota inh 25% and Pol eta inh -6%.
For COc1ccccc1-n1c(=O)c(C#N)c(-c2ccc([N+](=O)[O-])cc2)c2cc(C(=O)c3cc(F)ccc3O)cnc21 the results were WRN helicase inh 9%, Pol beta inh -1%, PI5P4K alpha inh 1, POLK inh 0%, Pol iota inh -18% and Pol eta inh 5%.
O=C(CSc1nc2c(sc3ccccc32)c(=O)n1CCO)NCc1ccco1 was read as WRN helicase inh inconclusive, Pol beta inh 45µM*, PI5P4K alpha inh -9, POLK inh inconclusive, Pol iota inh inconclusive and Pol eta inh inconclusive.
For C=CCn1c(Sc2ncc([N+](=O)[O-])s2)n[nH]c1=O the results were WRN helicase inh -35%, Pol beta inh -1%, PI5P4K alpha inh -9, POLK inh -7%, Pol iota inh 10µM* and Pol eta inh -7%.
COc1ccc(-n2nc3c(N4CCC(C(=O)NCc5ccccc5C)CC4)nnc(C)c3c2C)cc1 was read as WRN helicase inh -7%[11.6 µM], Pol beta inh 79µM*, PI5P4K alpha inh 1, POLK inh -28%, Pol iota inh inconclusive and Pol eta inh 4%.
`Nc1nc2ncc(C(=O)c3cc(Cl)cc(Cl)c3O)cc2s1` gave WRN helicase inh inconclusive, Pol beta inh -12%, PI5P4K alpha inh -57*, POLK inh -17%, Pol iota inh 139% and Pol eta inh -24%.
For CS(=O)(=O)N1CCN(/[N+]([O-])=N/Oc2ccc([N+](=O)[O-])cc2[N+](=O)[O-])CC1 the results were POLK inh 11% and Pol iota inh inconclusive.
For CN(C)S(=O)(=O)c1cccc(NC(=O)COC(=O)/C=C/c2ccc(Br)o2)c1 the results were WRN helicase inh -4%[11.6 µM], Pol beta inh inconclusive, PI5P4K alpha inh inconclusive, POLK inh inconclusive, Pol iota inh 45µM* and Pol eta inh inconclusive.
For Cc1ccc(Nc2n[nH]c(=S)s2)cc1 the results were WRN helicase inh 3%, PI5P4K alpha inh -68* and Pol eta inh -12%.
`Cc1cc(Cl)ccc1OC(C)C(=O)Nc1ccc(C(=O)Nc2ccccc2C(=O)O)cc1` (centres undefined) gave WRN helicase inh -23%, Pol beta inh 79µM*, PI5P4K alpha inh inconclusive, POLK inh -16%, Pol iota inh inconclusive and Pol eta inh -27%.
Screening CCCCNC(=O)CCC(=O)NNc1nc2ccccc2c2nc(C)nn12 returned WRN helicase inh -23%, Pol beta inh 47%, PI5P4K alpha inh 1, POLK inh -2%, Pol iota inh 13% and Pol eta inh -6%.
`O=C(Nc1ccc(Cl)cc1Cl)[C@@H]1CC=C[C@@H]2CCN(Cc3ccccc3)C(=O)[C@@H]21` gave POLK inh -6% and Pol iota inh 5%.
Screening COc1cccc(CN2CCc3nc(Nc4ccc5c(c4)OCCO5)ncc3C2)c1OC returned Pol beta inh 0%, POLK inh -2%[60.1 µM] and Pol iota inh -6%.
For COc1cc2nc(N3CCOCC3)nc(NC3CCN(Cc4ccccc4)CC3)c2cc1OC the results were POLK inh 2% and Pol iota inh 20%.
For O=C(CCn1c(=O)c2cccn2c2cccnc21)N1CCN(c2ccccc2)CC1 the results were Pol beta inh 12%, POLK inh 3%, Pol iota inh 4% and Pol eta inh -12%.
For Cn1cccc1-c1cc(C(=O)N/N=C/c2ccc(Cl)cc2)[nH]n1 the results were WRN helicase inh -11%, Pol beta inh inconclusive, PI5P4K alpha inh 1, POLK inh inconclusive, Pol iota inh 10% and Pol eta inh 2%.
`CCc1cccc(C)c1NC(=O)c1cc(S(=O)(=O)N2CCN(c3ccccc3)CC2)ccc1F` gave Pol beta inh -24%, POLK inh 2%[60.1 µM], Pol iota inh inconclusive and Pol eta inh -14%.
Screening COc1cc(CNc2ccc(O)cc2)cc(Br)c1OCc1ccccc1F returned WRN helicase inh inconclusive, Pol beta inh -29%, PI5P4K alpha inh 1, POLK inh -36%, Pol iota inh 28µM* and Pol eta inh -17%.
`C=CCn1c(SCC(=O)NC(=O)NCc2ccco2)nc2sc(CC)cc2c1=O` gave WRN helicase inh -20%[11.6 µM], Pol beta inh 14µM*, PI5P4K alpha inh -50*, POLK inh inconclusive, Pol iota inh 45µM* and Pol eta inh 11µM*.
Screening Nc1cc(F)ccc1N1CCCCCC1 returned WRN helicase inh -5%, Pol beta inh 22%, PI5P4K alpha inh 1, POLK inh -4%, Pol iota inh 56% and Pol eta inh -15%.
`COc1cc(-c2noc(-c3ccc(NCc4ccccc4)c([N+](=O)[O-])c3)n2)cc(OC)c1OC` gave Pol beta inh 45µM*, POLK inh -15%, Pol iota inh -8% and Pol eta inh -16%.
Screening CCOC(=O)c1ccc2nc(C(F)(F)F)[nH]c(=O)c2c1 returned WRN helicase inh -7%, Pol beta inh -3%, PI5P4K alpha inh -57*, POLK inh -2%, Pol iota inh -7% and Pol eta inh -16%.
For Cc1cc(C)cc(NC(=O)CSCn2nnc3c(=O)[nH]c(Cc4ccc(F)cc4)nc32)c1 the results were Pol beta inh 40µM*, POLK inh 79µM*, Pol iota inh 79µM* and Pol eta inh inconclusive.
Screening Cc1nn(-c2ccc(Cl)cc2)c(Cl)c1/C=N/NC(=O)c1ccc(NS(=O)(=O)c2cccs2)cc1 returned WRN helicase inh -21%, PI5P4K alpha inh -66*, POLK inh -16%, Pol iota inh -4% and Pol eta inh 79µM*.
